Test [1] has as its target human Retinoid X Receptor beta (RXRb), RXRB (gene 6257) (UniProt P28702). Description: ATG_RXRb_TRANS: Attagene TRANS-FACTORIAL HepG2 Assay for human Retinoid X Receptor beta (RXRb) (AID 2283013; active = hit-call score of the fitted dose curve at least 0.9, where 1 is the maximum). In outline:
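After a 24 h incubation with test chemical, transfected HepG2 cells carrying NR-Gal4 fusions and GAL4-UAS reporter transcription units yield RNA whose reporter cDNA is FAM-labelled, HpaI-cut and sized by capillary electrophoresis; increases over DMSO are scored.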

Read-out in test [2]: E-selectin (Homo sapiens) (UniProt P16581)
In words: BSK_3C_Eselectin: BioMAP Diversity Plus: 3C Assay for Eselectin Biomarker Activity (AID 2283015).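 Also: cell surface E-selectin protein quantified by ELISA 24 h after dosing.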 Conditions: primary human endothelial cells (HUVEC); actives raise or lower the signal. In outline: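 Primary human umbilical vein endothelial cells (3C system), read 24 h after compound addition; E-selectin measured by ELISA. Bidirectional curve fitting against DMSO baseline; cytotoxicity by parallel SRB total-protein staining.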

Read-out in test [3]: Interleukin-1 alpha (IL1a), IL1A (gene 3552)
In words: BSK_BE3C_IL1a: BioMAP Diversity Plus: BE3C Assay for Interleukin-1 alpha (IL1a) Biomarker Activity (AID 2283016). Particulars: primary human bronchial epithelial cells; actives raise or lower the signal. A digest of the protocol:
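Measured in human lung primary bronchial epithelial cells: IL-1a by ELISA at 24 h after dosing, with bidirectional fitting against DMSO.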

Read-out in test [4]: Monocyte Chemoattractant Protein-1 (MCP1), CCL2 (gene 6347)
In words: BSK_3C_MCP1: BioMAP Diversity Plus: 3C Assay for Monocyte Chemoattractant Protein-1 (MCP1) Biomarker Activity (AID 2283017). Conditions: primary human endothelial cells (HUVEC); actives raise or lower the signal. A digest of the protocol: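 Human umbilical vein endothelial cells (3C system) exposed to chemicals for 24 h; MCP-1 quantified by ELISA against the DMSO baseline with bidirectional fitting, and parallel SRB staining used to assess cytotoxicity.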

Read-out in test [5]: Monocyte Chemoattractant Protein-1 (MCP1), CCL2 (gene 6347)
Description: BSK_4H_MCP1: BioMAP Diversity Plus: 4H Assay for Monocyte Chemoattractant Protein-1 (MCP1) Biomarker Activity (AID 2283018). Conditions: primary human endothelial cells (HUVEC); actives raise or lower the signal. In outline:
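Primary human umbilical vein endothelium is exposed to chemical for 24 h before MCP-1 is assayed by ELISA. Concentration-response fitted bidirectionally relative to DMSO.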

Read-out in test [6]: Human Leukocyte Antigen - DR isotype (HLADR), HLA-DRA (gene 3122)
Description: BSK_3C_HLADR: BioMAP Diversity Plus: 3C Assay for Human Leukocyte Antigen - DR isotype (HLADR) Biomarker Activity (AID 2283019).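 Also: ELISA of cell-surface HLA-DR on HUVEC 24 h after dosing.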 Conditions: primary human endothelial cells (HUVEC); actives raise or lower the signal. In outline:
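HUVEC monoculture, HLA-DR measured by ELISA 24 h after chemical dosing. Fitted bidirectionally against DMSO baseline; parallel SRB staining assessed cytotoxicity, with 3C proliferation read by SRB at 48 h.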

Read-out in test [7]: Interleukin-8 (IL8), CXCL8 (gene 3576)
In words: BSK_3C_IL8: BioMAP Diversity Plus: 3C Assay for Interleukin-8 (IL8) Biomarker Activity (AID 2283020). Conditions: primary human endothelial cells (HUVEC); actives raise or lower the signal. A digest of the protocol: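 Using DMSO-treated wells as the baseline, bidirectional curve fitting was applied to ELISA-measured IL-8 from human umbilical vein endothelial cultures sampled 24 h after compound addition.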

Read-out in test [8]: Monokine induced gamma interferon (MIG), CXCL9 (gene 4283)
Description: BSK_3C_MIG: BioMAP Diversity Plus: 3C Assay for Monokine induced gamma interferon (MIG) Biomarker Activity (AID 2283021). Conditions: primary human endothelial cells (HUVEC); actives raise or lower the signal. A digest of the protocol: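 ELISA-measured MIG in dosed HUVEC 3C cultures at 24 h, analysed by bidirectional fitting with DMSO defining baseline activity.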

The nature of test [9]: BSK_3C_SRB: Viability Assessment in the BioMAP Diversity Plus: 3C Assay (AID 2283023).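 Also: fitted both ways against DMSO so a hit may be signal rise or drop.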 Particulars: primary human endothelial cells (HUVEC). A digest of the protocol: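 Human umbilical vein endothelial cells in the 3C system, treated 24 h. Total protein measured by 0.1% sulforhodamine B staining after 10% TCA fixation, read at 560 nm; bidirectional fit versus DMSO.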
Read-out in test [10]: Matrix Metallopeptidase 1 (MMP1), MMP1 (gene 4312)
In words: BSK_BE3C_MMP1: BioMAP Diversity Plus: BE3C Assay for Matrix Metallopeptidase 1 (MMP1) Biomarker Activity (AID 2283024). Conditions: primary human bronchial epithelial cells; actives raise or lower the signal. In outline:
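In this multiplexed primary-cell system, human bronchial epithelium received chemicals for 24 h before an ELISA for MMP1. Values reflect bidirectional fits normalised to the DMSO baseline.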

Test [11] is described as follows: BSK_3C_Vis: BioMAP Diversity Plus: 3C Assay for Morphology Visualization (AID 2283025).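 Also: fitted both ways so gain or loss versus DMSO counts.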 Conditions: primary human endothelial cells (HUVEC). A digest of the protocol: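 Light-microscopy morphology readout, 24 h exposure, human primary umbilical vein endothelium; analysed relative to DMSO with bidirectional fitting.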
Read-out in test [12]: Pselectin, SELP (gene 6403)
Description: BSK_4H_Pselectin: BioMAP Diversity Plus: 4H Assay for Pselectin Biomarker Activity (AID 2283026). Conditions: primary human endothelial cells (HUVEC); actives raise or lower the signal. In outline:
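Bidirectional fits against DMSO gave the endpoint. Cells: primary human umbilical vein endothelium, chemical-treated for 24 h before ELISA detection of P-selectin.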

The nature of test [13]: BSK_BE3C_SRB: Viability Assessment in the BioMAP Diversity Plus: BE3C Assay (AID 2283028). Particulars: primary human bronchial epithelial cells. A digest of the protocol:
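Human bronchial epithelial primary cells in confluent culture, 24 h after chemical dosing; total protein by 0.1% SRB staining after 10% TCA fixation, read at 560 nm. Bidirectional fitting versus DMSO baseline.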

Read-out in test [14]: Thrombomodulin, THBD (gene 7056)
In words: BSK_3C_Thrombomodulin: BioMAP Diversity Plus: 3C Assay for Thrombomodulin Biomarker Activity (AID 2283029). Particulars: primary human endothelial cells (HUVEC); actives raise or lower the signal. A digest of the protocol: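 In a multiplexed primary-cell system, human umbilical vein endothelium received chemical and was assayed 24 h later for thrombomodulin by ELISA. Parallel cultures were SRB-stained (0.1% SRB after 10% TCA fixation, read at 560 nm) to flag cytotoxicity.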

Read-out in test [15]: Urokinase-type plasminogen activator receptor (uPAR), PLAUR (gene 5329)
In words: BSK_4H_uPAR: BioMAP Diversity Plus: 4H Assay for Urokinase-type plasminogen activator receptor (uPAR) Biomarker Activity (AID 2283030). Conditions: primary human endothelial cells (HUVEC); actives raise or lower the signal. A digest of the protocol:
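Human umbilical vein endothelial cells in the 4H system, 24 h after chemical dosing. Cell-surface uPAR measured by ELISA, fitted in both directions versus DMSO; cytotoxicity checked by SRB total protein in parallel cultures.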

Read-out in test [16]: Vascular endothelial growth factor receptor 2 (Homo sapiens) (UniProt P35968)
In words: BSK_4H_VEGFRII: BioMAP Diversity Plus: 4H Assay for Vascular endothelial growth factor receptor 2 (VEGFR2) Biomarker Activity (AID 2283031). Particulars: primary human endothelial cells (HUVEC); actives raise or lower the signal. In outline:
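Primary human umbilical vein endothelial cells (4H system), 24 h exposure; cell-surface VEGFR2 measured by ELISA. Bidirectional fitting versus DMSO; cytotoxicity checked in parallel by SRB total-protein staining.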

Read-out in test [17]: Human Leukocyte Antigen - DR isotype (HLADR), HLA-DRA (gene 3122)
In words: BSK_BE3C_HLADR: BioMAP Diversity Plus: BE3C Assay for Human Leukocyte Antigen - DR isotype (HLADR) Biomarker Activity (AID 2283032). Conditions: primary human bronchial epithelial cells; actives raise or lower the signal. In outline: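 BioMAP BE3C format: human bronchial epithelium, 24 h compound treatment, ELISA detection of HLA-DR, with bidirectional analysis relative to DMSO.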

The target in test [18] is human Vitamin D Receptor (VDR), VDR (gene 7421) (UniProt P11473). In words: ATG_VDR_TRANS: Attagene TRANS-FACTORIAL HepG2 Assay for human Vitamin D Receptor (VDR) (AID 2283022; active = hit-call score of the fitted dose curve at least 0.9, where 1 is the maximum). In outline: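 HepG2 cells were transiently transfected with GAL4-UAS reporter units and a chimeric VDR-Gal4 construct, then dosed for 24 hours. Reporter mRNA was quantified by RT-PCR, fluorescent labeling, HpaI digestion and capillary electrophoresis; gain of signal analysed vs DMSO.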

Test [19] is described as follows: BSK_4H_SRB: Viability Assessment in the BioMAP Diversity Plus: 4H Assay (AID 2283027).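 Also: cells exposed to compound for 24 h before staining.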 Conditions: primary human endothelial cells (HUVEC). A digest of the protocol:
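Cytotoxicity readout: sulforhodamine B (0.1%) staining of total protein after 10% TCA fixation, measured at 560 nm in human umbilical vein endothelium at 24 h. DMSO set the baseline; fitting was bidirectional.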

“And” between values parts separate entries of the source, which are not always exact repeats. Identical values can stand only once. Inconclusive results are not listed. Where a structure was tested more than once in an assay, its records may differ in their call. The source made the active and inactive calls. The calls were made as follows, unless noted: active = hit-call score of the fitted dose curve at least 0.9, where 1 is the maximum; inactive = score below 0.9.

Consider seven molecules from PubChem BioAssay (EPA / NIEHS).

human Retinoid X Receptor beta (RXRb), RXRB (gene 6257), sequence (P28702 whole entry, looked up, the tested form may be a part): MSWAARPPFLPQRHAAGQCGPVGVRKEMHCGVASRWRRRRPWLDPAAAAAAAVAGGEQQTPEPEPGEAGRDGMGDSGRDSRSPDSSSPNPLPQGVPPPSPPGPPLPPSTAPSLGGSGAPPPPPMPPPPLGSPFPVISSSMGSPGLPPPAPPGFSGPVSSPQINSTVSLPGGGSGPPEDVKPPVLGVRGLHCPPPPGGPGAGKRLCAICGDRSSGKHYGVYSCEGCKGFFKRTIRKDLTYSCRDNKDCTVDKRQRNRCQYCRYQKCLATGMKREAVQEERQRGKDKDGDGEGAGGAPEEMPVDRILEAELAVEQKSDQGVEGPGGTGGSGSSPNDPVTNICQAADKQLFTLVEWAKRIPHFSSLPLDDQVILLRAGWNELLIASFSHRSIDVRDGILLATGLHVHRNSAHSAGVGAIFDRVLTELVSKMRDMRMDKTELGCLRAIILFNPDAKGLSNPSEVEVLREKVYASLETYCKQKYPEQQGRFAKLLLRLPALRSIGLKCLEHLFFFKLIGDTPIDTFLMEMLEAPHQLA
E-selectin (Homo sapiens), sequence (P16581 whole entry, looked up): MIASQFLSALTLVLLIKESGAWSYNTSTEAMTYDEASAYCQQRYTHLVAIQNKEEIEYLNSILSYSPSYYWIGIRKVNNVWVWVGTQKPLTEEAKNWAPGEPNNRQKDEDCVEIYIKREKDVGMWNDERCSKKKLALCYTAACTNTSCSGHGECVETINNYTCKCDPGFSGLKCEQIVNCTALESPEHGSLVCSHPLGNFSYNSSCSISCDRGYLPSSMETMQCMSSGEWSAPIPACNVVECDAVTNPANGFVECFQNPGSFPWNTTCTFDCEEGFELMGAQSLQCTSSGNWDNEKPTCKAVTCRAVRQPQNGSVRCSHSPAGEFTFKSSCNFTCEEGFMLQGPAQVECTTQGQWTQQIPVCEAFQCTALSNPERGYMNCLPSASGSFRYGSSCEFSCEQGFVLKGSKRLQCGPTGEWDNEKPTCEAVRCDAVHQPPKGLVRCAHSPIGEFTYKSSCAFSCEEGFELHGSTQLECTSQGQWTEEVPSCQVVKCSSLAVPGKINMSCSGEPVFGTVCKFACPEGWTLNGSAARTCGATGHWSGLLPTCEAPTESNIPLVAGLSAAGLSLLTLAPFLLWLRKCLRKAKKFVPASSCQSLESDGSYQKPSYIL
human Vitamin D Receptor (VDR), VDR (gene 7421), sequence (P11473 whole entry, looked up, the tested form may be a part): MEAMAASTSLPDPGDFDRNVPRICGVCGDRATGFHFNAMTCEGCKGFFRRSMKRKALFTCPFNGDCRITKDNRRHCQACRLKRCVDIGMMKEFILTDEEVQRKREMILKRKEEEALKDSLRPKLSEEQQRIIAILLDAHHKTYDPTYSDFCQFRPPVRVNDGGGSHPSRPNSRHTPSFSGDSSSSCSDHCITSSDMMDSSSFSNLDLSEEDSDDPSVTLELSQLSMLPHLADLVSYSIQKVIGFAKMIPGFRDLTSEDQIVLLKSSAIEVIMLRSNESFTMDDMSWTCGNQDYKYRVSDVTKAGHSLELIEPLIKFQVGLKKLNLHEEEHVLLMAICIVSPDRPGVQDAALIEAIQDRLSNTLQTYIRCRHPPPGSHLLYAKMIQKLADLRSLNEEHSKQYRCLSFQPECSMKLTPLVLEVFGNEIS

For `CCCCC(CC)C(=O)O` (stereo unspecified), the molecule was called inactive in [1], in test [2], in test [3], in [4], in test [5] and in test [6]. Further, the outcome in test [7], in [8], in test [9], in test [10], in [11] and in [12] was inactive. In addition, the outcome in test [13], in [14], in [15], in test [16] and in test [17] was inactive.
As to `FC(OC(F)(F)C(F)(F)C(F)(F)F)C(F)(F)F` (stereo unspecified), the result in test [1] and in test [18] was inactive.
Consider `COCN(COC)c1nc(N(COC)COC)nc(N(COC)COC)n1`, for which the outcome in [1], in [2], in test [3], in test [4], in test [5] and in [6] was inactive. Further, the outcome in test [7], in [8], in [18], in [9], in test [10] and in [11] was inactive. The outcome in [12], in [13], in test [14], in test [15], in [16] and in test [17] was inactive.
As for `Cc1cncc(C)c1`, the call in test [1] and in [18] was inactive.
`OCC(F)(F)C(F)(F)C(F)(F)C(F)(F)C(F)(F)C(F)(F)C(F)(F)C(F)(F)C(F)(F)C(F)(F)C(F)(F)F`: the molecule was called inactive in test [1], in [2], in test [3], in test [4], in test [5] and in test [6]. The result in [7], in [8], in test [18], in test [10], in test [12] and in test [19] was inactive. Besides, the outcome in [13], in [14], in test [15] and in test [16] was inactive. For the same molecule, the AC50 (in general, the concentration at which the activity in the assay is half-maximal) is 271 nM (active) and 201 nM (active) in test [9]; 275 nM (active) in test [12]; 423 nM (active) in test [14]; 251 nM (active) and 154 nM (active) in [17].
Consider `CCCCC=O`, for which the call in test [1], in [2], in [3], in [4], in test [5] and in test [6] was inactive. Further, the outcome in test [7], in test [8], in [18], in test [9], in test [10] and in test [11] was inactive. Also, the outcome in [12], in test [13], in [14], in test [15], in test [16] and in test [17] was inactive.
Take `O=C1NS(=O)(=O)c2ccccc21`: the molecule was classed as inactive in test [1], in test [2], in [3], in test [4], in test [5] and in test [6]. The result in test [7], in test [8], in test [9], in [10], in test [11] and in test [12] was inactive. The outcome in test [19], in test [13], in test [14], in test [15], in [16] and in [17] was inactive. Besides, in test [12], the AC50 is 5010 nM (active).
